Screens (PubChem)
An excerpt weighted towards active compounds, which were near 3.2% of everything screened.
CBFb-RUNX1 inh = qHTS Assay for Compounds Blocking the Interaction Between CBF-beta and RUNX1 for the Treatment of Acute Myeloid Leukemia | Potency, µM (top dose mostly 59.8 µM), for inactives: top-dose activity, negative = inhibition, actives largely listed as inhibitors | AID 1477, 2009 | 230,000 tested, under 10 active | AlphaScreen CBFb-His/RUNX1-biotin binding, biochemical; also: % of control where 0% means no effect
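AlphaScreen binding: CBFb-His and RUNX1-biotin (30 nM each) preincubated 20 min, compound added for 15 min, then nickel and streptavidin beads for 90 min, all at room temperature. Disruption of the interaction by any mechanism counts as activity.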
Tau fibril ThT = qHTS for Inhibitors of Tau Fibril Formation, Thioflavin T Binding | Microtubule-associated protein tau (Homo sapiens), P10636 | recombinant tau K18 P301L, heparin-induced fibrillization, ThT fluorescence | Potency, µM (titrated, usually from 57.4 µM), for inactives: top-dose activity, negative = inhibition, usual class: inhibitors | 270,000 tested, 2.1% active; also: potency is read from the fitted curve at half-maximal effect; % is scaled to controls: 0 for no effect and ±100 for the full control effect; nearly all actives have a fitted effect of over 55% in size
Target sequence (P10636 561-689 P618L limits assumed): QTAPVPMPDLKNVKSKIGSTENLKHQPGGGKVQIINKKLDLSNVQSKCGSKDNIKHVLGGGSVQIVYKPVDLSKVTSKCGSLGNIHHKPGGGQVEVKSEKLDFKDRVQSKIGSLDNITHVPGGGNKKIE
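Aggregation was driven by heparin (20 uM final) acting on recombinant tau […] bearing P301L in 100 mM sodium acetate pH 7; fibrils were detected with Thioflavin T.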
Tau FP inhib = qHTS for Inhibitors of Tau Fibril Formation, Fluorescence Polarization; Microtubule-associated protein tau (Homo sapiens), P10636; K18 P301L tau heparin fibrillization, Alexa594 FP, 6 h; AID 1468, 2008; 280,000 tested, 0.39% active; Potency, µM (titrated, usually from 57.7 µM), inactives show top-dose activity, negative = inhibition, usual class: inhibitors; also: potency is read from the fitted curve at half-maximal effect; % is scaled to controls: 0 for no effect and ±100 for the full control effect; nearly all actives have a fitted effect of over 55% in size
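Recombinant K18 P301L […], labeled with Alexa 594 at 0.24 uM over 15 uM unlabeled; heparin inducer 20 uM final; 37 C, 6 hr; FP endpoint.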
JMJD2E inh = qHTS Assay for Inhibitors of Human Jumonji Domain Containing 2E (JMJD2E); Lysine-specific demethylase 4E (Homo sapiens), B2RXH2; JMJD2E catalytic domain, FDH-coupled NADH fluorescence (FDH is formaldehyde dehydrogenase); Potency, µM (series often up to 57.1 µM), for the others: at the top dose activity change, negative = inhibition, most hits filed as inhibitors; 230,000 tested, 1.6% active; AID 2147, 2009; active = well fitted inhibition curve with a large enough effect, not every such curve was filed as active; inconclusive = small, poorly fitted or top-dose-only effect, or another doubt; inactive = no such curve, though single readings can be large or run the other way;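 also: potency is read from the fitted curve at half-maximal effect; 0% = wells with enzyme and -100% = buffer wells without enzyme; nearly all actives have a fitted effect of over 50% in size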
Target sequence (B2RXH2 1-337 limits assumed): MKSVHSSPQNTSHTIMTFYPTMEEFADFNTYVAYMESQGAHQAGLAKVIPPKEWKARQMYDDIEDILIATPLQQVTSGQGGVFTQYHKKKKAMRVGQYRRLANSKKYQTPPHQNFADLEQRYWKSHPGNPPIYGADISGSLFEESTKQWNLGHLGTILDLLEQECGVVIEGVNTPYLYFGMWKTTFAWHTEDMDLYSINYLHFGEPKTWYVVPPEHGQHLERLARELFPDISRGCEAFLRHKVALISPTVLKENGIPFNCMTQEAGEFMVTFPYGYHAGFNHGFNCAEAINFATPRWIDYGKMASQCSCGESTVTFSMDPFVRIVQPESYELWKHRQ
Lamin A splicing = qHTS Assay for Modulators of Lamin A Splicing. HeLa LMNA splicing GFP/RFP minigene ratio, 48 h. Potency, µM (highest dose often 46.1 µM), inactives show at the highest dose ratio change, negative = inhibition, usual class: inhibitors. 200,000 tested, 0.01% active. AID 1487, 2009; active = well fitted inhibition curve with a large enough effect in the signal ratio, with a control signal flat, not every such curve was filed as active; inconclusive = small, poorly fitted or top-dose-only effect, or effect the other way, or a change in a side signal; the % refers to the signal ratio; also: potency is read from the fitted curve at half-maximal effect; % is scaled to controls: 0 for no effect and ±100 for the full control effect
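Read-out is the ratio of GFP to DsRed2 object intensity, acquired by 488 nm laser-scanning cytometry on HeLa lamin A-EGFP minigene reporter cells. Compound incubation 48 hrs at 37 °C in Opti-MEM with 2% FBS; DMSO 0.5% final.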
Tau fluor cs = Counterscreen qHTS for Inhibitors of Tau Fibril Formation, Fluorescence Polarization | tau K18 P301L (four-repeat tau fragment) Alexa594 fluorescence, heparin fibrillization | Potency, µM (series often up to 57.7 µM), for the others: at the top dose activity change, negative = decrease | 280,000 tested, 0.93% active | AID 1463, 2008; also: potency is read from the fitted curve at half-maximal effect; % is scaled to controls: 0 for no effect and ±100 for the full control effect; nearly all actives have a fitted effect of over 55% in size
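Human K18 P301L tau (15 uM unlabeled plus 0.24 uM Alexa 594-labeled, final) in 100 mM sodium acetate pH 7 was mixed with compound and 20 uM heparin and incubated 6 hr at 37 C.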
* = called active by the depositor; u = inconclusive; x = no result shown; [ ] = remark or other dose. Unless noted, calls follow the shape of the dose curve; as a rule, active = well fitted curve in the direction sought with a large enough effect; inconclusive = small, poorly fitted or top-dose-only effect, or another doubt; inactive = no such curve, though single readings can be large; an effect the other way counts as inactive or inconclusive.

SMILES	CBFb-RUNX1 inh	Tau fibril ThT	Tau FP inhib	JMJD2E inh	Lamin A splicing	Tau fluor cs
COc1cccc(C(=O)NCCSc2c(C)[nH]c3ccccc23)c1OC	-9.0%	x	15.3%	-4.5%	x	u
COc1ccccc1C1CCN(c2ccc([N+](=O)[O-])c(OC)c2)CC1	u	8.91µM*	-10.0%	-1.8%	x	u
CCn1c(C)cc(C=C2C(=O)c3ccccc3C2=O)c1C	-8.4%	14.1µM*	7.2%	u	-10.2%[46 µM]	-25.4%
Nc1cc(=O)[nH]c(=S)n1-c1ccccc1	2.0%	2.0%	-4.1%	-2.5%	11.5%	-1.4%
Cc1ccccc1Nc1nc(-c2sc(NC(=O)c3ccccc3)nc2C)cs1	-17.2%	u	4.2%	u	7.0%	u
O=C(O)c1cccc(N2C(=S)N=C(Nc3ccccc3)C23CCCCC3)c1	2.7%	4.2%	5.2%	3.3%	u	11.3%
Cc1cc(C)cc(NS(=O)(=O)c2ccc3[nH]cc(C(=O)NCc4ccccc4Cl)c(=O)c3c2)c1	x	5.1%	3.16µM*	x	-12.8%[46 µM]	u
COc1ccccc1-c1nnc(SCC(=O)c2ccc(Cl)cc2)n1-c1ccccc1	x	-12.9%	-4.7%	x	x	-16.9%
Cc1[nH][nH]c(=O)c1C(c1ccc(-c2ccc(Cl)cc2Cl)o1)c1c(C)[nH][nH]c1=O	-20.7%	11.2µM*	u	8.4%	0.6%	-28.1%
Fc1ccc(Nc2c(-c3c[nH]c4ccccc34)nc3ccccn23)cc1	x	-10.7%	-5.0%	x	x	7.08µM*[quencher]
Cc1noc(C)c1-c1ccc2ncnc(NC3CCCc4ccccc43)c2c1 (centres undefined)	2.5%	x	x	x	x	x
Cc1nn(-c2ccccc2)c(NC(=O)NS(=O)(=O)c2ccc(Cl)cc2)c1C#N	5.0%	x	x	x	x	x
O=C(CSCc1ccccc1Cl)NN=C1CCCCCC1	10.2%	-21.7%	-0.4%	2.4%	-1.6%	-12.0%
O=C(NNC(=S)Nc1ccc(Br)cc1)c1ccc(N2CCOCC2)c([N+](=O)[O-])c1	0.5%	12.6µM*	u	-5.3%	-10.8%	u
COc1ccc(N(C(=O)c2cccc([N+](=O)[O-])c2)S(=O)(=O)c2cccs2)cc1	-1.1%	u	0.2%	6.2%	u	u
O=C(NNC(=S)NC(=O)c1sc2ccccc2c1Cl)c1ccc(Cl)cc1	-13.3%	14.1µM*	3.5%	8.8%	u	-22.8%
CCn1c(SCC(=O)NNC(=O)c2ccc(OC)cc2)nnc1-c1ccco1	4.9%	5.62µM*	0.2%[2.34 µM]	-3.1%	x	-45.3%
O=C(Nc1ccc(N2CCCC2)c(Cl)c1)c1cccs1	3.3%	u	10.8%	0.8%	x	15.8µM*[quencher]
CNC(=O)c1c(NC(=O)c2nc3ccccc3s2)sc2c1CCC2	-9.4%	7.08µM*	11.6%	-19.6%	u	u
COc1cc(/C=C/c2nc(N)nc(-c3ccccc3O)n2)cc(OC)c1OC	4.6%	-16.3%	u	-23.3%	u	u
COc1ccc(Cl)cc1NC(=S)NCCc1c[nH]c2ccccc12	-7.1%	u	5.0%	0.2%	u	22.4µM*[quencher]
CCc1ccccc1NS(=O)(=O)c1ccc2[nH]cc(C(=O)NCC3CCCO3)c(=O)c2c1 (centres undefined)	7.4%	-4.5%	u	u	x	u
CCNc1nc(N)c(C(=O)c2ccc(Cl)s2)s1	-11.5%	12.6µM*	7.6%	7.7%	5.4%	u
CCC1(C)Cc2c(C#N)c(N)sc(=S)c2CO1 (centres undefined)	-0.5%	25.1µM*	u	u	14.5%	-16.1%
O=C1Nc2ccc(Br)cc2C1(O)Cc1ccccn1 (centres undefined)	-1.7%	2.0%	-5.1%	-2.9%	-2.2%	-2.9%
COc1cccc2c(SCC(=O)N/N=C/c3ccc(O)cc3O)cc(C)nc12	-9.1%	u	-4.7%	28.2µM*	x	-27.9%
O=C(N/N=C/c1ccccc1C(=O)O)c1ccccc1Br	9.1%	-0.9%	-2.6%	-26.2%	x	0.4%
CCOC(=O)C1=C(Cc2ccc(C)cc2)C(=O)c2ccccc2C1=O	-8.2%	15.8µM*	35.5µM*	-20.1%	u	u
Cc1nc(-c2ccccc2)c(-c2ccccc2)[nH]1	-15.5%	-5.7%	3.2%	u	-13.5%	-10.8%
CC1=NN(C(N)=S)C(=O)C1N=Nc1ccccc1C (centres undefined)	-2.3%	10µM*	3.6%	6.1%	-16.7%	-14.6%
